The values below come from PubChem BioAssay (NCATS).

Experiment [1] in a line: AP1 Signaling Pathway (AID 357; active = well fitted curve in either direction with a large enough effect, not every such curve was filed as active;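 also: ME-180 reporter cells stimulated with EGF at its EC50 level; % is scaled to controls: 0 for no effect and ±100 for the full control effect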). In outline: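 Titration-series screen for positive or negative modulators of EC50 EGF-induced signaling in ME-180 cells carrying an AP-1-driven beta-lactamase reporter. After 5 hours at 37 degrees Celsius, CCF4 460nm/530nm emission ratio gave %Activity; AC50 values derived.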
Experiment [2] deals with Cytochrome P450 1A2 (Homo sapiens) (UniProt P05177). The experiment can be described thus: p450-cyp1a2 (AID 410; calls by dose curve;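 also: -100% = full effect of reference inhibitor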). Put shortly: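 Human CYP1A2 (20nM) demethylated Luciferin-ME at its Km (100uM) in 100mM KPO4. After 10 min compound preincubation, NADPH regeneration ran the reaction 60 min at room temperature. Luciferin was read by luminescence, normalized to 57 uM furafylline.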
Cytochrome P450 1A2 (Homo sapiens), sequence (P05177 whole entry, looked up): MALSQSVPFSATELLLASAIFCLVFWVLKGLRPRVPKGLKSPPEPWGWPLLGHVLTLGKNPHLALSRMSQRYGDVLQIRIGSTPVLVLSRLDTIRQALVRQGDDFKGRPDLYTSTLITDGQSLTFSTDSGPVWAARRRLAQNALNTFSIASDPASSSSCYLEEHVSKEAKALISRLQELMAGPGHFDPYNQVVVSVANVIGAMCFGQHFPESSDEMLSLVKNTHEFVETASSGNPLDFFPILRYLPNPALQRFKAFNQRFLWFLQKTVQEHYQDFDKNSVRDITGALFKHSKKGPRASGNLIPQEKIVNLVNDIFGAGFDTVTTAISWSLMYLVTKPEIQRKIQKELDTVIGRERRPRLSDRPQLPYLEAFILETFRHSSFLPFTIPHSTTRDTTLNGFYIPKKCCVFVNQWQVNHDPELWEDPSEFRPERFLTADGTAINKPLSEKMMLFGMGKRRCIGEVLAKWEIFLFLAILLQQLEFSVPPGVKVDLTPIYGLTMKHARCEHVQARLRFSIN

The nature of experiment [3]: NFAT Signaling Pathway (AID 444; active = well fitted curve in either direction with a large enough effect, not every such curve was filed as active;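 also: carbachol stimulus at about its EC50 of 1 µM final; % is scaled to controls: 0 for no effect and ±100 for the full control effect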). Particulars: Jurkat NFAT-bla M1, carbachol, beta-lactamase ratio, 5 h; at 17.2 µM (top of the series) unless noted. In outline:
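Jurkat cells with NFAT-driven β-lactamase reporter and co-expressed M1 receptor, stimulated with carbachol (final 1 uM, ~EC50), compound titration, 5 h at 37 °C. CCF4 loaded 1 h at RT; 460/530 nm ratio gave %activity and AC50.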

A short description of experiment [4]: Stat Signaling Pathway (AID 446; active = well fitted curve in either direction with a large enough effect, not every such curve was filed as active;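 also: ME-180 cervical cancer cells given 40 pM IL-6 alongside compound; SIE-controlled beta-lactamase reporter measured as 460/530 nm FRET emission ratio; % is scaled to controls: 0 for no effect and ±100 for the full control effect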). In outline: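 ME-180 SIE-bla cells; overnight plating; cpd + IL-6 40 pM, 5 h, 37 C; LiveBLAzer 2.5 h RT; 460/530 nm emission ratio. Normalized to 300 pM IL-6 and 125 nM JAK inhibitor controls.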
Experiment [5] addresses Glucocorticoid receptor (Homo sapiens) (UniProt P04150). The experiment can be described thus: GR-EFC Redistribution (AID 451; calls by dose curve; also: potency is read from the fitted curve at half-maximal effect). Particulars: CHO-K1 GR-EFC translocation, beta-gal luminescence, 2 h. Put shortly:
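CHO-K1 cells expressing nuclear EA and GR-ED fragments of b-gal; compounds titrated up to 46 uM final, 2 h at 37 C. GR nuclear translocation read as complemented b-gal luminescence after 1 h RT detection.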

Experiment [6] concerns the target Mitogen-activated protein kinase 10 (Mus musculus) (UniProt Q61831). The experiment in a line: JNK3 AlphaScreen Assay (AID 530; active = well fitted curve in either direction with a large enough effect, not every such curve was filed as active;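 also: kinase came from lysate of stimulated human HepG2 cells; signal reports phosphorylation of biotinylated GST-cJun 1-79 at Ser73 with 10 µM ATP; % is scaled to controls: 0 for no effect and ±100 for the full control effect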). Put shortly:
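qHTS format: compounds tested as titrations against IL-1beta/TNF-alpha-activated HepG2 lysate JNK3 with biotin-GST-cJun substrate and 10 uM ATP at room temperature. Loss of anti-phospho-cJun AlphaScreen signal indicates inhibition.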

Experiment [7] addresses 3',5'-cyclic-AMP phosphodiesterase 4B (Homo sapiens) (UniProt Q07343). The experiment in a line: qHTS Assay for Inhibitors of PDE-IV (AID 607; active = well fitted activation curve with a large enough effect in the main read-out, with a control signal flat, not every such curve was filed as active; also: % of control where 0% means no effect). Put shortly: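 ACTOne HEK293 cells carry a modified cAMP-gated CNG channel and express endogenous PDE4; plated 1000 cells/well, compounds up to 22.9 uM final. Membrane-potential dye fluorescence (ex 535/em 590) was read; parental cells received 10 uM forskolin + 100 uM RO 20-1724.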

A short description of experiment [8]: qHTS Assay for Lipid Storage Modulators (AID 1519; calls by dose curve). The following applies: Drosophila S3 cells, BODIPY lipid droplet/cell ratio, laser cytometry, cells loaded with oleic acid; for activity change, negative = inhibition: at 25.7 µM (top of the series). In outline:
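Cells seeded at 5,000 per well were treated with compounds over a concentration series and loaded with oleic acid (400 uM, as added). Lipid droplet fluorescence (488 nm excitation, 500-530 nm channel) was read by laser-scanning cytometry and normalized to 20 uM Triacsin C.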

Experiment [9] addresses Luciferin 4-monooxygenase (Photinus pyralis) (UniProt P08659). The experiment can be described thus: Biochemical firefly luciferase enzyme assay for NPC (AID 624030).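 Also: purified P. pyralis luciferase at 10 nM with luciferin and ATP substrate; 0% = DMSO and -100% = full luciferase inhibition by PTC124 control; nearly all actives have a fitted effect of over 70% in size.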 In outline:
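Purified P. pyralis luciferase at 10 nM in 50 mM Tris Acetate (final), luminescence read within 5 minutes of enzyme addition to compounds. Activity normalised to PTC124 versus DMSO; concentration-response curves classed by r2, magnitude and activity.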

Experiment [10] is described as follows: S16 Schwann cell viability assay (CellTiter-Glo assay) (AID 624031).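 Also: cellular ATP luminescence as a viability measure; plate controls were DMSO-treated cells for no effect and cell-free wells for full effect; nearly all actives have a fitted effect of over 70% in size.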 In outline: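 Native S16 rat Schwann cells, 500-750 cells/well in DMEM with 10% FBS, dosed with compound after overnight culture and incubated 24h at 37 degree Celsius/5% CO2. Viability by CellTiter-Glo luminescence; % activity normalized to no-cell wells and DMSO-treated cells.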
A short description of experiment [11]: qHTS profiling for inhibitors of Plasmodium falciparum proliferation (AID 504749).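 Also: 0% = DMSO vehicle and full inhibition = artemisinin control; nearly all actives have a fitted effect of over 60% in size.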 The following applies: P. falciparum in erythrocytes, SYBR Green DNA, 72 h, at 12.8 µM (top of the series). Put shortly: (§1)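 Readout was DNA-dye fluorescence from lysed cultures, ex 485/em 535 nm. Parasitized red cells had grown 72 h with compound; data scaled between 0.29 uM artemisinin and DMSO wells and corrected using vehicle-only plates.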

In experiment [12] the test system is C2A. The experiment is described as above. The following applies: P. falciparum in erythrocytes, SYBR Green DNA, 72 h; series mostly up to 12.8 µM. In outline: as §1
The subject of experiment [13] is CP191. The description is as above. Particulars: P. falciparum in erythrocytes, SYBR Green DNA, 72 h; series mostly up to 12.8 µM. Put shortly:
as §1

Experiment [14] concerns CP256. The experiment is described as above. Particulars: P. falciparum in erythrocytes, SYBR Green DNA, 72 h; series mostly up to 12.8 µM. Put shortly: as §1
In experiment [15] the test system is CP262. The description is as above. The following applies: P. falciparum in erythrocytes, SYBR Green DNA, 72 h; series mostly up to 12.8 µM. In outline: as §1
For experiment [16], the system named is CP268. The description is as above. The following applies: P. falciparum in erythrocytes, SYBR Green DNA, 72 h; series mostly up to 12.8 µM. Put shortly: as §1
In experiment [17] the test system is JCK. Described as above. Particulars: P. falciparum in erythrocytes, SYBR Green DNA, 72 h; series mostly up to 12.8 µM. Put shortly:
as §1

Experiment [18] relates to SC27B. Described as above. Particulars: P. falciparum in erythrocytes, SYBR Green DNA, 72 h; series mostly up to 12.8 µM. In outline:
as §1

The target in experiment [19] is Glucocorticoid receptor (Homo sapiens) (UniProt P04150). The experiment in a line: GR-GFP Redistribution (AID 450;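 active = compounds whose dose series gives a full or clear partial fitted curve of increased nuclear translocation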; also: potency is read from the fitted curve at half-maximal effect). Particulars: U2OS GR-GFP nuclear translocation, laser cytometry, 2 h.
Glucocorticoid receptor (Homo sapiens), sequence (P04150 whole entry, looked up, the tested form may be a part): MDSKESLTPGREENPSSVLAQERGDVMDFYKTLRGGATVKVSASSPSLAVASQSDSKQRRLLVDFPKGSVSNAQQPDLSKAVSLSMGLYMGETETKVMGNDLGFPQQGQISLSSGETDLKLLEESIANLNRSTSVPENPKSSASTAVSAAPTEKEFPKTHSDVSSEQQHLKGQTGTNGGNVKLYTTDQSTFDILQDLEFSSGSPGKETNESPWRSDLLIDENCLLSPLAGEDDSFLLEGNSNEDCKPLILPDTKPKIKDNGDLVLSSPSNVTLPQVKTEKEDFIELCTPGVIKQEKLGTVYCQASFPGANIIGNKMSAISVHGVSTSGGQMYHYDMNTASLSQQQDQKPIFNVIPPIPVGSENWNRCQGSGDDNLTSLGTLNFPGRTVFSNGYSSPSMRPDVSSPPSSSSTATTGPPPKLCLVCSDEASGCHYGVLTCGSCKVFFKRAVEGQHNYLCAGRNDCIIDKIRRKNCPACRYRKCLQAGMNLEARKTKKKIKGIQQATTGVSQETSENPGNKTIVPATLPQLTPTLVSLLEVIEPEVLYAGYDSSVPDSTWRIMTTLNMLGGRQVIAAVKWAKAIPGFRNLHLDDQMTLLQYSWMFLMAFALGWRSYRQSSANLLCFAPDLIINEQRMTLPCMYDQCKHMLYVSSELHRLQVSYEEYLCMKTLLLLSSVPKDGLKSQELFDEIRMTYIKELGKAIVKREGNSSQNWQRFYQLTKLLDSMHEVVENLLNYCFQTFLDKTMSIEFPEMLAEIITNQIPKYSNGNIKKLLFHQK
For experiment [20], the target named is Ubiquitin carboxyl-terminal hydrolase 1 (Homo sapiens) (UniProt O94782). The experiment can be described thus: Inhibitors of USP1/UAF1: Pilot qHTS (AID 504865).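 Also: rhodamine fluorescence freed from ubiquitin-rhodamine substrate followed over time; top concentration of the series differs between compounds; % is scaled to controls: 0 for no effect and ±100 for the full control effect; nearly all actives have a fitted effect of over 35% in size.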 Put shortly: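 Enzyme-free wells gave the negative control, while test wells held 1nM USP1/UAF1 preincubated with compound for 15 min at room temperature. Ub-Rho at 150nM final started the reaction, and fluorescence at 480/540 nm was recorded kinetically.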
Ubiquitin carboxyl-terminal hydrolase 1 (Homo sapiens), sequence (O94782 whole entry, looked up): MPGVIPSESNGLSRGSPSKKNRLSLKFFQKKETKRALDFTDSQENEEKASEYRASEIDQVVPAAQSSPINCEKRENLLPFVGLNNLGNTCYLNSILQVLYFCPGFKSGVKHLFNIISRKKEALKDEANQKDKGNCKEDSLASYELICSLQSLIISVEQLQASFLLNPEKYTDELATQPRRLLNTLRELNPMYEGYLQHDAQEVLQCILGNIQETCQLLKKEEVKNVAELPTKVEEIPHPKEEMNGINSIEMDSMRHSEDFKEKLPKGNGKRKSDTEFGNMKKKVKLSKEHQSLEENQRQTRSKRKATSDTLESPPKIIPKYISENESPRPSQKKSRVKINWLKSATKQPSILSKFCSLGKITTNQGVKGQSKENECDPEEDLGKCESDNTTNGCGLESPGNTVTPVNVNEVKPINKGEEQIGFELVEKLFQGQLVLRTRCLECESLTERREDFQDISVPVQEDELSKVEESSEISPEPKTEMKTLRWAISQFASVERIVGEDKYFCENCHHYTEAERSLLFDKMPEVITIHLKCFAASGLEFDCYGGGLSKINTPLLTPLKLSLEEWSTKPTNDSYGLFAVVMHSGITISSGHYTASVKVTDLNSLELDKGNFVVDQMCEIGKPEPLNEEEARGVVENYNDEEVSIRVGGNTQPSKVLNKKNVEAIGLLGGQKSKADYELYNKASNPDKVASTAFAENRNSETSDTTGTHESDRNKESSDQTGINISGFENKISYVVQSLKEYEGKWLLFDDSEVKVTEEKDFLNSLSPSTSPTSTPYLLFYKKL

Setting [21] is: measured here: cell count channel max response.
Setting [22] is: measured here: lipid channel max response.

Inconclusive results are not listed. The source made the active and inactive calls. Unless noted, calls follow the shape of the dose curve; as a rule, active = well fitted curve in the direction sought with a large enough effect; inconclusive = small, poorly fitted or top-dose-only effect, or another doubt; inactive = no such curve, though single readings can be large; an effect the other way counts as inactive or inconclusive.

Luciferin 4-monooxygenase (Photinus pyralis), sequence (P08659 whole entry, looked up): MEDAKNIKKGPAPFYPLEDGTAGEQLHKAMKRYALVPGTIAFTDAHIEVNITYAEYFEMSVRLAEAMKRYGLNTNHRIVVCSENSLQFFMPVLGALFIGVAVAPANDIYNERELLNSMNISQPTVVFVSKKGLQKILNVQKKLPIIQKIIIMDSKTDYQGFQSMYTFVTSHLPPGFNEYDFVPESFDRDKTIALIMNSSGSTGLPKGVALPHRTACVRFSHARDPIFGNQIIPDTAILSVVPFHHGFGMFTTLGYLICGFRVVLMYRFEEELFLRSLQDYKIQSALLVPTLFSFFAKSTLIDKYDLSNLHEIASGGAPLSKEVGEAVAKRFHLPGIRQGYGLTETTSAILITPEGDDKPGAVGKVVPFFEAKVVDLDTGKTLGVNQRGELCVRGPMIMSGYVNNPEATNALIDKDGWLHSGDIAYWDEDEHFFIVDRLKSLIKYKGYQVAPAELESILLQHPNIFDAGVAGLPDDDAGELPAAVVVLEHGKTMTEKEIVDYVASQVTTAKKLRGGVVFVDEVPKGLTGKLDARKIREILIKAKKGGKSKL
3',5'-cyclic-AMP phosphodiesterase 4B (Homo sapiens), sequence (Q07343 whole entry, looked up): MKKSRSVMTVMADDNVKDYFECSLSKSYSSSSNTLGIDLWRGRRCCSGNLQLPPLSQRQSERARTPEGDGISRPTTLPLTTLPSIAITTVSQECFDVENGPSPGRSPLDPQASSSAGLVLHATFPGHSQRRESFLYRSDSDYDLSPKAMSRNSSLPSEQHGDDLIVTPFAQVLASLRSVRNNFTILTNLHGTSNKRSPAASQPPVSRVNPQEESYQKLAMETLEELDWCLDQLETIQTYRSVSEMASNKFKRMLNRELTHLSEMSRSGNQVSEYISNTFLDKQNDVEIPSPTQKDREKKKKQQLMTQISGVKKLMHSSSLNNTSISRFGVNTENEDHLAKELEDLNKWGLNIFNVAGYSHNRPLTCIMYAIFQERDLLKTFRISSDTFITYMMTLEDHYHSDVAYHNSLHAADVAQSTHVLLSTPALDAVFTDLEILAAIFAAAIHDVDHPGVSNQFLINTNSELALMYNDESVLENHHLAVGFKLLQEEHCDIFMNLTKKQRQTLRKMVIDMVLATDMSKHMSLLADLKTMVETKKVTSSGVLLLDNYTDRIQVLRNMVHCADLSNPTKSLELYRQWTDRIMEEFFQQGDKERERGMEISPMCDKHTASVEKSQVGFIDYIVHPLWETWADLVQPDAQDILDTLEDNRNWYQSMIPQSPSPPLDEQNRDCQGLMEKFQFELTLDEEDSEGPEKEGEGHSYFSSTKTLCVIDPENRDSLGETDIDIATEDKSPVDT

As to `CN(C)c1ccc(O)c2c1C[C@H]1C[C@H]3[C@@H](N(C)C)C(=O)C(C(N)=O)=C(O)[C@]3(O)C(=O)C1=C2O`, the result in experiment [1], in experiment [4] and in [7] was inactive. Also, the Potency entry in experiment [2] and in experiment [6] was “inactive” throughout. The activity change, negative = inhibition was 12.2% (inactive) in experiment [3] and -0.929% (inactive) in experiment [8]. In addition, the Potency in experiment [5] is > 20.6 µM (inactive). For the same molecule, the max response in experiment [8] (setting [21]) stood at 2.32%; in [8] (setting [22]) it was 0.719%.

For `COCC(=O)Nc1c(I)c(C(=O)NC[C@@H](O)CO)c(I)c(C(=O)N(C)C[C@@H](O)CO)c1I`, the call in [1], in experiment [4], in experiment [7] and in experiment [10] was inactive. In addition, the Potency entry in experiment [2], in experiment [6], in [9], in experiment [12], in experiment [13] and in [14] was “inactive” in each case. Further, the Potency result in [15], in [16], in [17] and in [18] was “inactive” in each case. The activity change, negative = inhibition was 3.09% (inactive) in experiment [3] and -0.947% (inactive) in experiment [8]. In addition, the figures for the max response in experiment [8] (setting [21]) and in experiment [8] (setting [22]) were -5.27% and -9.01%, respectively. Further, the results for the activity, negative = inhibition in [11] (parasite line A) and in experiment [11] (parasite line B) were -0.503% (inactive) and -0.0954% (inactive), respectively.

Turning to `CC(=O)[C@@H]1CC[C@@H]2[C@@H]3C[C@H](C)C4=CC(=O)CC[C@@]4(C)[C@H]3[C@H](O)C[C@]21C`, the result in experiment [1], in experiment [4], in experiment [7] and in [10] was inactive. Moreover, the Potency result in experiment [2], in experiment [6], in experiment [20], in experiment [9], in experiment [12] and in experiment [13] was “inactive” throughout. Further, the Potency result in experiment [14], in experiment [15], in experiment [16], in experiment [17] and in experiment [18] was “inactive” throughout. Besides, the activity change, negative = inhibition is -5.99% (inactive) in [3] and -5.46% (inactive) in experiment [8]. Also, in [19], the Potency was 0.0015 µM (active). For the same molecule, the max response in experiment [8] (setting [21]) was -5.95%; in experiment [8] (setting [22]), -15.5%. For the same molecule, the figures for the activity, negative = inhibition in experiment [11] (parasite line A) and in experiment [11] (parasite line B) were 0.756% (inactive) and -6.03% (inactive), respectively.

As for `Cc1n[nH]c(=O)[nH]c1=O`, the molecule was classed as inactive in experiment [1], in [4] and in experiment [7]. Besides, the Potency entry in experiment [2], in experiment [6] and in experiment [20] was “inactive” throughout. The activity change, negative = inhibition in experiment [3] is -10% (inactive); in [8] it was 1.08% (inactive). Besides, the Potency in experiment [5] is > 20.6 µM (inactive). The max response in experiment [8] (setting [21]) is -2.21%; in experiment [8] (setting [22]), -2.22%.

In the case of `C/C(=C(/CCO)SSC[C@@H]1CCCO1)N(C=O)Cc1cnc(C)nc1N`, the outcome in experiment [1], in [4] and in experiment [7] was inactive. Besides, the Potency entry in [2], in [6], in [20] and in experiment [9] was “inactive” in each case. For the same molecule, the activity change, negative = inhibition in experiment [3] is -21.3% (inactive); in experiment [8] it was -0.641% (inactive). Also, the Potency in experiment [19] and in experiment [5] was > 20.6 µM (inactive) throughout. In addition, the max response was -21% in experiment [8] (setting [21]) and -20.8% in experiment [8] (setting [22]).

With `Nc1c(O)cccc1C(=O)C[C@@H](N)C(=O)O`, the outcome in experiment [1], in experiment [4] and in experiment [7] was inactive. The Potency result in experiment [2] and in experiment [6] was “inactive” in each case. Further, the results for the activity change, negative = inhibition in experiment [3] and in experiment [8] were -7.19% (inactive) and -1.89% (inactive), respectively. In addition, the Potency in experiment [19] and in experiment [5] was > 20.6 µM (inactive) in each case. In addition, the max response in experiment [8] (setting [21]) is -4.16%; in [8] (setting [22]) it was -9.91%.
